# Bioassay records: PubChem BioAssay, Sanford-Burnham Center for Chemical Genomics
# TROY NFkB inh: TROY signaling inhibition; Q293 LMP1-TROYcd NF-kB luciferase reporter, 4 h; inhibition, % at 10 µM; 360,000 tested, 0.98% active;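 active means compounds whose plate-normalised and pattern-corrected inhibition of the luciferase reporter signal at the single screening dose is 50% or more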
# HIF-2a inh: HIF-2a inhibition; 786-0 RCC cells HIF-2a reporter, luciferase luminescence, overnight; inhibition, % at 18.8 µM; 360,000 tested, 0.72% active; AID 624352;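 active means inhibition of the luminescence signal of 40% or more relative to plate controls, in a single-dose primary screen at 18.75 µM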
# Peg3 prom inh: inhibitors of Peg3 promoter; HeLa PEG-Prom luciferase reporter, luminescence, overnight; inhibition, % at 20 µM; 360,000 tested, 1.7% active; AID 588405;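 active means inhibition of at least 50% at 20 µM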
# TWEAK-Fn14 inh: inhibitors of TWEAK-Fn14 interaction signaling. TWEAK-stimulated Fn14 reporter cells, luciferase luminescence, 8 h. inhibition, % at 10 µM. 360,000 tested, 2% active. AID 1159606; in the data active means inhibition above about 50%
# CF NFkB inh: cystic fibrosis NF-kB activation inhibition | inhibition, % at 5 µM | KKLEB NF-kB-GFP reporter, PAF-induced, GFP fluorescence overnight | 360,000 tested, 0.86% active | AID 588850;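 active means at least 50% inhibition at 5 µM, scaled per plate between neutral and stimulator controls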;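 further: PAF is a Pseudomonas aeruginosa culture filtrate used as stimulus; plate controls were PAF-stimulated DMSO wells for no effect and unstimulated DMSO wells for full effect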
# KKLEB cytotox: counter-screen for CF NF-kB inhibitors: cytotoxicity; KKLEB CF airway cells viability, ATPlite luminescence, overnight; hits give low values; cells stimulated with P. aeruginosa culture filtrate; 360,000 tested, 0.36% active; activity change (cytotoxicity), % at 5 µM;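 active means corrected activity change at or below -50% at 5 µM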
# An asterisk follows results filed as active; x = not tested or not shown. The list is not random: actives were taken first. Their share in the collection is about 4%.
SMILES,TROY NFkB inh,HIF-2a inh,Peg3 prom inh,TWEAK-Fn14 inh,CF NFkB inh,KKLEB cytotox
CCCc1cc(NCCCN2CCOCC2)n2c(nc3ccccc32)c1C#N,x,16,32,82*,-31,3
Brc1ccc2ncnc(Nc3ccc(N4CCOCC4)cc3)c2c1,42,5,3,59*,67*,2
O=C(C[n+]1ccc(/C=N/O)cc1)NC(=O)Nc1ccccc1,-3,-1,-5,4,12,-12
CCCCn1c2c(c(=O)n(C)c1=O)C(CC(=O)OCC(=O)Nc1cccc(C(F)(F)F)c1)C(=O)N2 (configuration not stated),-3,14,12,11,6,7
NNC(=S)NC1CC2CC1C1C=CCC21 (configuration not stated),70*,6,10,77*,6,-12
CCSC(C)CC1CC(=O)CC(=O)C1 (configuration not stated),3,16,4,-21,8,-12
CC(C)(C)c1ccc(NC(=O)N2CCN(c3ccc([N+](=O)[O-])cn3)CC2)cc1,28,1,12,59*,10,-10
CC(NC(=O)NC12CC3CC(CC(C3)C1)C2)c1ccc2c(c1)OCO2 (configuration not stated),-13,6,6,-11,-12,15
Cc1ccc(N2C(=O)CC(N3CCN(S(=O)(=O)c4ccccc4)CC3)C2=O)c(C)c1 (configuration not stated),7,6,11,-6,-1,18
Cc1cccc(/C(N)=N/OC(=O)c2ccc(Cl)cc2Cl)c1,63*,-108,-130,79*,-25,-16
COc1cccc2c(C)nc(Nc3nc(CSc4nnc(C)s4)cc(=O)[nH]3)nc12,-3,14,76*,8,-5,11
COc1ccccc1C(=O)NC(=S)NNC(=O)c1sc2ccccc2c1Cl,-10,-16,0,-7,36,-44
C/C=C/c1ccc(OCCCNCC(C)O)c(OC)c1 (configuration not stated),x,13,7,86*,-4,5
Cc1noc(C)c1COC(=O)c1cccc(S(=O)(=O)N2CCOCC2)c1,16,14,4,8,-6,2
CN(C)C(=O)CN1CCN(Cc2cn(C)nc2-c2ccc3c(c2)OCCO3)CC1,-4,15,1,-3,6,0
COc1cccc(/C=N/Nc2snc(SC)c2C#N)c1O,42,-273,-172,75*,14,-10
COc1ccc2cc3cc(C(=O)Nc4cc(OC)c(OC)c(OC)c4)oc3nc2c1,26,7,42,63*,3,-5
CCOC(=O)c1cc(C)sc1NC(=O)c1ccc(Cl)s1,-10,8,-6,7,2,2
CCCCOc1ccc(/C=C/C(=O)NCCc2nc3ccccc3[nH]2)cc1,-3,8,1,17,-21,6
CC(=C/c1ccccc1)/C=N/Nc1nc(N2CCOCC2)nc(N2CCOCC2)n1,2,13,-15,2,-16,15
CCOC(=O)c1ccc(N2C(=O)CC(Sc3nnc(C)s3)C2=O)cc1 (configuration not stated),x,-5,8,69*,-3,9
c1ccc(-c2csc3ncnc(NCCN4CCOCC4)c23)cc1,27,18,21,13,33,-13
Cc1scc(C(=O)N/N=C/c2ccco2)c1C,10,-139,-156,-5,-3,5
Cn1c(-c2ccccc2)c(C(=O)CCl)c2ccccc21,12,28,55*,37,98*,-86*
O=C(Nc1nc2ccccc2n1Cc1ccccc1)c1ccc(COc2ccccc2[N+](=O)[O-])o1,-31,7,28,-1,46,-68*
SMILES,TROY NFkB inh,HIF-2a inh,Peg3 prom inh,TWEAK-Fn14 inh,CF NFkB inh,KKLEB cytotox
O=C(CSc1nnc(-c2c[nH]c3ccccc23)o1)N1c2ccccc2CCc2ccccc21,39,-3,34,63*,2,27
O=C1N/C(=C/c2cccn2-c2ccc(F)cc2)C(=O)N1Cc1ccccc1F,-27,3,16,75*,21,-14
CCCCN(CC)S(=O)(=O)c1ccc(C(=O)N(CCCN(C)C)c2nc3cc(C)cc(C)c3s2)cc1,17,21,103*,-46,8,-24
COc1ccc(C(=O)N2CCCC(N3CCN(c4ccccc4F)CC3)C2)c(OC)n1 (configuration not stated),11,-1,5,-9,-8,9
O=C(Nc1nccs1)c1ccc(N2CCOCC2)c([N+](=O)[O-])c1,-46,-281,-344,-2,15,-5
COc1ccc(C(=O)NC(=S)NNC(=O)[C@H]2C[C@@H]2c2ccccc2)cc1OC,-7,21,61*,-11,10,-15
COc1ccc(S(=O)(=O)Nc2ccc3c(c2)OCCO3)cc1OC,21,-5,0,55*,14,-2
Cc1cccc(NC(=O)c2ccc3c(c2)OCCO3)c1,3,-74,-66,36,5,-35
COc1ccc(CN=C(C)c2c(C(F)(F)F)[nH]n(-c3nc4ccccc4s3)c2=O)cc1,-34,-83,-258,58*,22,-43
COC(=O)C1CCN(Cc2ccc(OCCCN3CCN(c4ccc([N+](=O)[O-])cc4)CC3)cc2)CC1,27,4,-4,6,4,-5
O=C(OCc1nnc(-c2ccc(Cl)cc2)o1)c1ccc(O)cc1,0,-97,-64,-14,4,2
CCOC(=O)C(C(=O)OCC)C(Nc1ccc(Br)cc1)c1ccccc1 (configuration not stated),5,24,11,54*,25,-9
O=C(Nc1ccccc1Cc1ccccc1)c1ccccc1NS(=O)(=O)c1ccc(Cl)s1,68*,14,35,58*,63*,-49
CCOC(=O)CN(C(=O)CSc1nnc2c(n1)[nH]c1ccc(OC)cc12)c1ccc(F)cc1,74*,13,36,66*,-10,8
O=C(Nc1ccc(Cl)cc1Cl)NC1CCCC1,-44,-83,-66,1,14,1
Cc1ccc(N(CC(=O)Nc2ccc3c(c2)OCCO3)S(=O)(=O)c2c(C)noc2C)cc1,15,10,-106,43,-3,1
Cc1ccc2c(c1)-c1cc(C)ccc1C2=O,-24,-17,-20,64*,11,5
Cc1cc(S(=O)(=O)ON2C(=O)c3ccccc3C2=O)ccc1F,-1,34,61*,-1,8,-8
O=C(NC(=S)Nc1cc(C(F)(F)F)ccc1Cl)c1ccccc1,-55,-120,-57,-16,-3,-2
C#CC1(O)CCCC2C3CCC4CC(OC(C)=O)CCC4(C)C3C(=O)CC21C (configuration not stated),14,14,4,6,11,-19
COc1ccc(OCCNC(=O)/C=C/c2ccccc2)cc1,-17,0,-21,-10,6,-5
CSc1ccc(/C=C/c2ccc3cccc(O)c3n2)cc1,33,-124,-77,15,-5,-10
